Values joined by “and” are separate entries in the source; they are usually repeats but may differ in a detail not shown here. Equal entries are not always repeated. Out of some 420,000 compounds screened, about 50,000 (12%) were called active. A call without a number means that no potency is given here. Another 26% or so got no clear call; they are omitted. Calls come from the whole dose curve; as a rule, active = well fitted inhibition curve with a large enough effect; inconclusive = small, poorly fitted or top-dose-only effect; inactive = flat fitted curve, though single readings scatter. The sample as a whole holds a higher share of actives than the screen did.
experiment: qHTS for Inhibitors of human tyrosyl-DNA phosphodiesterase 1 (TDP1): qHTS in cells in presence of CPT; conditions: chicken DT40 Tdp1-/-;hTDP1 cells + 20 nM CPT, ATP luminescence, 48 h; series mostly up to 46.2 µM; note: nearly all actives have a fitted effect of over 55% in size
Procedure, shortened: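 Chicken DT40 Tdp1-/- cells stably complemented with human TDP1 were seeded at 400 cells/well in medium containing 20 nM camptothecin, exposed to pin-transferred compounds, and grown at 37 °C for at least 48 hr. Viability was read as ATP luminescence.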
Potency is the fitted concentration of half-maximal effect.

Compound	Potency
CCOc1ccc(OCC)c(NC(=O)c2cc(C)nc3c2c(C)nn3-c2cccc(Cl)c2C)c1	inactive
C=CCOc1ccccc1CNn1c(C)n[nH]c1=S	inactive
COc1ccc(S(=O)(=O)N2CCN(c3cnccn3)CC2)cc1	inactive
CC(=O)NC(CC(=O)Nc1cccc(S(=O)(=O)N2CCCC2)c1)c1ccccc1 (stereo not given)	inactive
COc1ccc(S(=O)(=O)N2CCN(CC(=O)N3c4ccccc4CC3C)CC2)cc1OC (stereo not given)	inactive
COCCCn1cc(CN2CC(N(C)C)CS2(=O)=O)nn1 (stereo not given)	inactive
CCOc1ccc(NC(=O)Cn2c(C)ccc(C#N)c2=O)cc1	inactive
COc1ccc(-c2nc3c4ccccc4n(CC(=O)Nc4ccc(C(C)=O)cc4)c(=O)n3n2)cc1	inactive
COCCN(CCOC)S(=O)(=O)NC[C@H]1O[C@@H](n2cnc3c(N)ncnc32)[C@H](O)[C@@H]1O	inactive
CCN(CC)S(=O)(=O)c1ccc(OC)c(NC(=O)CCc2c(C)noc2C)c1	inactive
Cc1ccc(-c2ccc(C3=CC(=O)CC(C)(C)C3=O)cc2)cc1	0.184 µM (active)
CC1=NNC(=O)C1CC(=O)N/N=C/c1ccncc1 (stereo not given)	inactive
COc1cc(CN2CCCC(C(=O)c3ccc(SC)cc3)C2)cc(Cl)c1O (stereo not given)	11.6 µM (active)
CCN1C(=O)C(=O)N(CC(=O)Nc2cc(C)ccc2C)C1=O	inactive
CC1(C(=O)NS(=O)(=O)c2ccc(C#N)cc2)CCN1C(=O)c1ccc(C2CCCCC2)cc1 (stereo not given)	inactive
Cc1nc(CN(C)C(=O)CC2C(=O)NCCN2Cc2ccc(F)cc2)cs1 (stereo not given)	inactive
COc1cc(NS(=O)(=O)c2ccccc2)ccc1-n1nc(C)cc1C	inactive
COc1ccc(Cl)cc1-n1c(CCC(=O)O)ccc1-c1ccc(C)cc1	inactive
Cn1cccc1/C=N/NC(=O)c1ccc(OC(F)(F)C(F)F)cc1	inactive
O=c1c2ccccc2nnn1CSc1nc2sc3c(c2c(=O)n1CC1CCCO1)CCC3 (stereo not given)	16.4 µM (active)
COC(=O)C1(CCSC)NC(c2ccc(OC)cc2OC)C2C(=O)N(c3cccc(C(C)=O)c3)C(=O)C21 (stereo not given)	inactive
COc1ccccc1CC(=O)NCCc1c[nH]c2ccccc12	inactive
O=C(Nc1cccc(Cl)c1)c1cncn1-c1ccc(F)cc1	inactive
CCNC(=O)N1CCCC(C(=O)c2ccc(-c3ccccc3)cc2)C1 (stereo not given)	20.6 µM (active)
C/C(=N\NC(=O)c1cccnc1)c1ccc(-n2ccnc2)cc1	inactive

Compound	Potency
O=C(CN1CCOCC1)N/N=C/c1ccc(-c2ccc(Br)cc2)o1	inactive
CCN(CC)CC(=O)Nc1nn(-c2ccccc2)nc1C(N)=O	inactive
CCOC(=O)c1c(S(=O)(=O)NCC(=O)Nc2ccc(C)cc2)c(C)n(C)c1C	inactive
CC(C)(CNC(=O)CNC(=O)C1CCCCC1)N1CCOCC1	inactive
CC(C)(C)NC(=O)NC(=O)COC(=O)CCC1CCCCC1	inactive
COc1ccccc1-c1nc(C#N)c(N2CCC(C(N)=O)CC2)o1	inactive
COc1cc(NS(=O)(=O)c2ccc(NC(=S)NC(=O)c3ccc(Br)cc3)cc2)ncn1	inactive
Cc1ccc2nsnc2c1S(=O)(=O)N1CCCC1C(=O)O (stereo not given)	inactive
CCOc1ccc(-n2cnnn2)cc1S(=O)(=O)N1CCC(C)CC1C (stereo not given)	inactive
Cc1noc(C)c1C(=O)NCCc1ccc(S(N)(=O)=O)cc1	inactive
COc1ccc(CC(=O)N2CC(=O)Nc3ccc(Br)cc3C2c2ccc(F)cc2)cc1OC (stereo not given)	16.4 µM (active)
COc1ccc(-c2cc(=O)c3c(O)cc(O[C@@H]4O[C@H](CO[C@@H]5O[C@@H](C)[C@H](O)[C@@H](O)[C@H]5O)[C@@H](O)[C@H](O)[C@H]4O)cc3o2)cc1O	inactive
Cc1ccc(CN2CCCOCCS2(=O)=O)cc1	inactive
CCN1C(=O)[C@H]2[C@@H](c3ccc(-c4ccc(OC)cc4)cc3)N[C@@](Cc3ccccc3)(C(=O)OC)[C@H]2C1=O	18.4 µM (active)
CSc1nc(Nc2ccc(F)cc2)cc(-c2ccccc2)n1	14.6 µM (active)
COCCc1nn2c(=O)cc(COC(=O)c3cc(OC)c(OC)c(OC)c3)nc2s1	inactive
Cc1ccc(N2CC(C(=O)Nc3cc(Cl)ccc3-n3cncn3)CC2=O)cc1 (stereo not given)	inactive
COc1ccc(NC(C)=O)cc1NC(=O)CN1CCN(C2c3ccccc3-c3ccccc32)CC1	inactive
O=C(CCN1CCCO1)N1CCCC(N2CCN(c3cccc(C(F)(F)F)c3)CC2)C1 (stereo not given)	inactive
FC(F)(F)C1CCCN(c2nsc3ccccc23)C1 (stereo not given)	2.31 µM (active)
O=C(NCc1ccco1)c1ccc(NS(=O)(=O)c2cccc([N+](=O)[O-])c2)cc1	inactive
O=C(/C=C/[C@H]1O[C@@H](n2ccc(=O)[nH]c2=O)[C@H](O)[C@@H]1O)NCc1ccccn1	inactive
Cn1cccc1C(=O)N1CCC2(CC1)CN(c1cccc(-c3ccccc3)c1)C2	18.4 µM (active)
COCCCNC(=O)CNC(=O)c1nn(-c2ccc(OC)cc2)c(=O)c2ccccc12	inactive
COc1ccc(C2Sc3ccccc3NC3=C2C(=O)c2ccccc23)c(OC)c1OC (stereo not given)	1.84 µM (active)

Compound	Potency
COc1ccc(NC(=O)C(C)N2c3cccc4cccc(c34)S2(=O)=O)c(OC)c1 (stereo not given)	inactive
NC(=O)NCCCC(=O)O	inactive
N#Cc1cc([N+](=O)[O-])ccc1NCC1CCCO1 (stereo not given)	inactive
CCOC(=O)N1CCN(C(=O)c2cn(C)c3ccc(S(=O)(=O)N(CC)CC)cc3c2=O)CC1	inactive
O=C(Nc1cc(S(=O)(=O)N2CCOCC2)ccc1OCC(F)(F)F)c1ccc(N2CCCC2=O)cc1	inactive
O=C(CSc1nnc(-c2ccc([N+](=O)[O-])cc2)o1)Nc1ccccn1	inactive
Cc1ccc(S(=O)(=O)N2CCN(c3ncnc4ccccc34)CC2)cc1	461 nM (active) and 1.58 µM (active)
CCCn1c(N)c(N(CCOC)C(=O)C2CCCC2)c(=O)[nH]c1=O	inactive
OCC1(CCc2ccccc2)CCN(Cc2ccc3nsnc3c2)CC1	inactive
O=C(NCc1nnc(SCC(=O)N2CCC(Cc3ccccc3)CC2)o1)c1ccco1	inactive
COCCNC(=O)c1ccc2nc(Cc3ccc(OC)c(OC)c3)oc2c1	inactive
COC(=O)c1ccc(/C=N/N2C(C)CCCC2C)cc1 (stereo not given)	inactive
CCOc1ccc(N(CC)C(=O)C2CCN(S(=O)(=O)c3cccc4nonc34)CC2)cc1	inactive
C[C@H]1CN([C@@H](C)CO)C(=O)CCCn2cc(nn2)CO[C@@H]1CN(C)S(=O)(=O)c1ccccc1C#N	inactive
CN1CCN(CC(=O)Nc2cccc([N+](=O)[O-])c2)CC1	inactive
O=C(O)CCCCC(=O)O	inactive
OCCC1CN(Cc2ccc3nsnc3c2)CCN1C1CCCC1 (stereo not given)	inactive
COc1cc(F)ccc1-c1cc(C(=O)NCC2CCCCC2)[nH]n1	inactive
Cc1cccc(C(=O)OCC(=O)Nc2sccc2C(N)=O)c1C	inactive
O=C(CSc1n[nH]c(-c2ccccc2)n1)N1CCCCC1	inactive
COc1cccc(-n2c(=O)c3c(C)c(C(=O)N(C)C)sc3n(Cc3cccc(C)c3)c2=O)c1	inactive
COc1cc(NS(=O)(=O)c2ccc3ccccc3c2)c2ncccc2c1	8.2 µM (active)
CN(Cc1cn(Cc2ccc(C(F)(F)F)cc2)nn1)C1CN(Cc2cn(Cc3ccc(C(F)(F)F)cc3)nn2)S(=O)(=O)C1 (stereo not given)	6.51 µM (active)
CCOc1ccccc1N(CC)C(=O)c1cc2ccc3cccnc3c2[nH]1	5.8 µM (active)
COc1ccc2c(c1)N(C)/C(=C1/SC(=S)N(NC(C)=O)C1=O)S2	inactive

Compound	Potency
Cc1nc(Nc2ccc(S(=O)(=O)N3CCCC3)cc2)c2nnn(Cc3ccccc3)c2n1	inactive
Cn1c(SCc2ccc(F)cc2)nnc1-c1ccncc1	inactive
O=C(CN1C(=O)NC2(CCCC2)C1=O)Nc1cc(C(F)(F)F)ccc1N1CCOCC1	inactive
Oc1ccc(N2CCN(C(=S)NCc3ccccc3)CC2)cc1	11.6 µM (active)
O=S(=O)(NCCS(=O)(=O)N1CCN(c2ccccc2)CC1)c1ccc(F)cc1	inactive
O=C(c1cccc([N+](=O)[O-])c1)N1CCN(Cc2ccccc2)CC1	inactive
CC(=O)Nc1cccc(NC(=O)CSc2nccn2Cc2ccc(F)cc2)c1	inactive
O=C(C1CC1)N1N=C(c2ccc(Br)cc2)CC1(O)C(F)(F)F (stereo not given)	inactive
Cc1nc(-c2ccc(F)cc2)c(CC(=O)N(C)CC(=O)Nc2c(C)cccc2C)s1	inactive
O=C(Cc1ccccc1)N/N=C/c1ccc(Cl)cc1Cl	inactive
CCCCOC(=O)Nc1nnc(CC(=O)NCc2ccccc2)s1	inactive
Cc1cc(C)cc(C(=O)NC(CC(N)=O)c2ccc(N3CCC(N4CCCCC4)CC3)c([N+](=O)[O-])c2)c1 (stereo not given)	inactive
CCOC(=O)C1CCCN(C(=O)c2cccc(S(=O)(=O)N3CCOCC3)c2)C1 (stereo not given)	inactive
O=C1NC(c2ccccc2)Oc2ccccc21 (stereo not given)	inactive
CC1(C)CC(=O)C=C(N2CCOCC2)C1	inactive
COc1ccccc1C(=O)NC(=S)NC12CC3CC(CC(C3)C1)C2	inactive
CCOC(=O)CSc1nnc(-c2ccc([N+](=O)[O-])cc2)o1	inactive
CCOC(=O)c1c(-c2ccc(C)cc2)csc1/N=C(\C)C1=C(O)c2ccccc2C1=O	23.1 µM (active)
CCN1/C(=C\c2ccc3ccccc3[n+]2CC)Sc2cc(C)ccc21	0.184 µM (active)
COC(=O)c1ccccc1NS(=O)(=O)c1ccc2c(c1)CCCN2C(C)=O	inactive
Cc1ccc(C(=O)N2CC(=O)Nc3ccccc32)o1	inactive
COc1cc(C#Cc2ccc3cc(CCCO)oc(=O)c3c2)cc(OC)c1	0.651 µM (active)
COc1cccc(NC(=O)N(Cc2cn(C)c3ccccc23)C2CCCCCC2)c1	5.8 µM (active)
CCOc1cc(C(=O)Nc2ccc(S(=O)(=O)Nc3cnc4ccccc4n3)cc2)cc(OCC)c1OCC	inactive
Cc1cc(NC(=O)CCC(=O)N(Cc2ccccc2)C(C(=O)NC2CCCC2)c2ccc(C)o2)no1 (stereo not given)	inactive

From PubChem BioAssay AID686979 (National Center for Advancing Translational Sciences (NCATS), 2013)
